About 5,800 (1.8%) of roughly 330,000 compounds were called active. For the sample, actives were picked, then their nearest neighbours and some compounds at random. Values without a mark were called inactive.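 Rule for the calls: active = inhibition above about 50% at the single tested dose (limit read from the data); inactive = the rest.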
biological target: Sentrin-specific protease 6 (Homo sapiens) (UniProt Q9GZR1); experiment: SENP6 protease inhibitors, primary screen, biochemical, luminescence, uHTS (AID 2599); conditions: Recombinant SENP6 catalytic domain, aminoluciferin luminescence; at 10 µM; stronger effect = higher value;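 note: plate controls were DMSO wells with enzyme for no effect and DMSO wells lacking enzyme for full effect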
Sequence (Q9GZR1 628-1112 limits assumed): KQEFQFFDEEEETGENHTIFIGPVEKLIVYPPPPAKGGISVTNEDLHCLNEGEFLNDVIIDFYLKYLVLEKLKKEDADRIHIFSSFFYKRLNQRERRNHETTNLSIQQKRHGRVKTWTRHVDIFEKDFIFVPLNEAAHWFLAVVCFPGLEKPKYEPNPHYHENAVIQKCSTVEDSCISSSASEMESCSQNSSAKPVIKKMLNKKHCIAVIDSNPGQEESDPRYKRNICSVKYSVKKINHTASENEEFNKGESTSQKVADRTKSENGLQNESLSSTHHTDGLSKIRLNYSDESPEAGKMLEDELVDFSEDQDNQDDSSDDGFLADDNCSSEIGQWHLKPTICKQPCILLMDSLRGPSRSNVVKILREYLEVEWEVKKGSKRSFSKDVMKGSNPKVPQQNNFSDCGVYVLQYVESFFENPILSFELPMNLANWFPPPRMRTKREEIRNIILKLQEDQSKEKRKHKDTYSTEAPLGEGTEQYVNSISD

Compound | inhibition
Cc1cc(C)c(C#N)c(SCC(=O)N(CC(C)C)C2CCS(=O)(=O)C2)n1 (stereo not given) | -11.7%
COc1ccccc1C(=O)Nn1cnnc1 | -21.9%
Cc1nn(C)c(C)c1S(=O)(=O)N1CCC(CO)(Cc2ccc(Cl)cc2)CC1 | -8.17%
CCCCSc1nnc(-c2ccc(C)cc2)o1 | 50.8% (active)
CCC(C)CN1CCC(CO)(Cc2ccccc2Cl)CC1 (stereo not given) | 8.24%
Cc1nn(-c2ccccc2)c2[nH]c(C(F)(F)F)cc(=O)c12 | -1.92%
CC(C)OC(=O)C(C#N)c1nc2ccccc2nc1N1CCN(Cc2ccccc2)CC1 (stereo not given) | 6.5%
CCOC(=O)C(NC(C)=O)C(=O)Nc1ccc(OC)cc1 (stereo not given) | 4.26%
Clc1ccc(Nc2nc(-c3cccs3)cs2)nc1 | 35.3%
c1ccc(C2CCC(N3CCC(N4CCCCC4)CC3)CC2)cc1 (stereo not given) | -12.6%
COc1ccc(/C=C2\CCc3ccccc3C2=O)c(OC)c1OC | -14.7%
Fc1c(F)c(C(F)(F)F)c(F)c(F)c1N1CCN(c2ccc3nnc(C(F)(F)F)n3n2)CC1 | 3.56%
O=C(CSc1ccccn1)Nc1nc2c(ccc3ccccc32)s1 | -10.2%
O=C(CC1C(=O)NCCN1C(=O)c1ccc([N+](=O)[O-])cc1)Nc1cccc(Cl)c1 (stereo not given) | -13.3%
CC(=O)Nc1cccc(-c2nc3ccccc3s2)c1C | -16.1%
COc1ccc(NS(=O)(=O)c2cc(C(=O)Nc3ccccc3C(=O)O)ccc2C)cc1 | -2.27%
C=CCOc1ccc(C2/C(=C(\O)c3c(C)[nH]c(C(=O)OC)c3C)C(=O)C(=O)N2CCN(C)C)cc1 (stereo not given) | 9.74%
COC(=O)c1ccc(NCC(=O)c2ccccc2)cc1 | 95.5% (active)
COc1ccc(-c2n[nH]c3c2CN(C(=O)c2ccc(F)cc2)CC3)cc1 | -10.3%
O=C(Nc1nnc(S(=O)(=O)N2CCOCC2)s1)c1cccc(Br)c1 | 21.8%
Cc1nc(-c2ccc([N+](=O)[O-])cc2)c(-c2ccccc2)o1 | -20.8%
CC(C)(C)C(=O)NCCCNc1ccc([N+](=O)[O-])cc1 | -25.9%
O=c1c2c(nc3n1CCCCC3)sc1c(O)cccc12 | 51.8% (active)
CCOC(=O)C(NS(=O)(=O)c1ccc(C)cc1)(C(F)(F)F)P(=O)(OCC(C)C)OCC(C)C (stereo not given) | 8.36%
S=C(Nc1cccc(Br)c1)N1CCn2cccc2C1c1cccnc1 (stereo not given) | -5.73%

Compound | inhibition
Cc1ccc(NC(=O)c2ccn(C(=O)Nc3ccccc3)n2)c(C)c1 | 8.66%
C/C(=N\Nc1ncc(Cl)cc1Cl)c1cccs1 | 6.67%
COc1ccc(C2=NOC3(CC(=O)N(c4ccc(Cl)cc4)C3=O)C2)c(OC)c1 (stereo not given) | -7.66%
O=C(ON=C1CCN(S(=O)(=O)c2ccccc2)CC1)c1ccc(Cl)cc1 | 55.9% (active)
CC1(C)CC(=O)C=C(NCCCN2CCCC2=O)C1 | 4.58%
CCCC(=O)N(CCN1CCOCC1)c1nc2ccc(OCC)cc2s1 | -4.24%
O=[N+]([O-])c1c(NCCO)cc(Sc2nc3ccccc3s2)c2nonc12 | 79.3% (active)
CCS(=O)(=O)Nc1ccc(C(=O)NCCSc2ccccc2)cc1 | 11.9%
COc1ccc(COC(=O)c2n[nH]c3ccccc23)cc1F | -5.01%
CCc1c(C)nc2c(-c3ccccc3)c(C)nn2c1Nc1ccc(NC(C)=O)cc1 | -6.24%
CCOc1ccc(CN2CCN(CCCc3ccccc3)C(CCO)C2)cc1 (stereo not given) | 9.84%
CN1C(=O)/C(=C\c2cc(Br)cs2)c2ccccc21 | 66.3% (active)
Oc1ccc(C2Nc3cccc4cccc(c34)N2)cc1 | 15.2%
Cc1c(C(=O)Nc2ccccn2)oc2ccc(Br)cc12 | 56.3% (active)
CC(=NCc1ccco1)c1c(C(F)(F)F)[nH]n(-c2nc3ccccc3s2)c1=O | 97.8% (active)
CCOC(=O)CSC1=N/C(=C/c2ccc(-n3cncn3)cc2)C(=O)N1C(C)=O | 4.91%
CC(=O)Nc1ccc(S(=O)(=O)NNC(=O)CCc2ccccc2)cc1 | -9.47%
O=C(COC(=O)c1ccncc1)c1ccccc1 | -26.7%
Cc1cccc(NS(=O)(=O)c2ccc(C)c(C(N)=O)c2)c1 | -6.03%
Cc1cccc(NC(=O)c2ccc3ccccc3n2)n1 | 77.2% (active)
COc1ccc(/C=C/c2noc(-c3ccccc3OC(C)=O)n2)cc1 | 89.4% (active)
O=C1c2ccccc2NC(c2ccc(-c3cccc(Cl)c3)o2)N1O (stereo not given) | 2.11%
COC(=O)c1cccc(C(=O)N2CCC(CCC(=O)NCc3ccc(F)cc3)CC2)c1 | 2.77%
C/C(=N\NC(=O)c1ccc(C)cc1)C1C(=O)c2ccccc2C1=O | 92.3% (active)
CC(C)C(=O)Nc1cccc(C(=O)Nc2ccc3c(c2)OCO3)c1 | 33.6%

Compound | inhibition
O=C(Nc1nc2ccc([N+](=O)[O-])cc2s1)c1ccncc1 | 91.5% (active)
C[n+]1ccc(C(=O)NCc2ccccc2)cc1 | -12.9%
O=C(Nc1ccccc1C(=O)O)c1cc(S(=O)(=O)N2CCCCC2)cs1 | 15.3%
Cc1cccc(NC(=O)c2cc(N3C(=O)CCC3=O)ccc2Cl)n1 | -4.72%
C/C=C/c1ccc(OCC(O)CN2CCCCCCC2)c(OC)c1 (stereo not given) | 1.7%
CC(Sc1nnc(COc2ccccc2)n1-c1ccccc1)C(=O)O (stereo not given) | -16.5%
CC1(C)C2CCC13CS(=O)(=O)NC3C2 (stereo not given) | -8.89%
COc1ccc(C2=NN(c3nc4ccccc4s3)C(=O)C2)cc1 | 2.49%
Cc1cc(C)cc(NC(=O)N(C)Cc2ccccc2)c1 | -7.22%
Oc1c(Br)cc(/C=N/NC(=S)NCC2CCCO2)cc1Br (stereo not given) | -26.9%
CN(C)/C=C(\C#N)C(=O)c1cccnc1Oc1cccc(F)c1 | -2.99%
COC(=O)c1ccc(Oc2nc(NC(C)C)nc(SC)n2)cc1 | -13.9%
COc1ccc([N+](=O)[O-])cc1-c1nc2ccccc2nc1-c1ccccc1 | -3.14%
COc1ccc(C(=O)Nc2nc(-c3ccc(OC)cc3)c(-c3ccc([N+](=O)[O-])cc3)s2)cc1 | -31.8%
CN1CCN(c2ccc(NC(=O)c3ccc4c(c3)OCCO4)cc2Cl)CC1 | 3.53%
COc1ccccc1NC(=O)C(C)OC(=O)c1ccc(-n2cnnn2)cc1 (stereo not given) | -16.5%
C/C(=C\C(=O)c1ccccc1)Nc1cccc(O)c1 | 57.9% (active)
CC(=O)Nc1ccc(/C=N/NC(=O)c2cccs2)cc1 | 58.1% (active)
Cc1ccccc1NCC(=O)N/N=C\c1ccc([N+](=O)[O-])s1 | 44%
Cc1ccc(NC(=O)CSc2nc(=O)n(CCN(C)C)c3c2CCCC3)c(C)c1 | -3.87%
CCOc1cnc(C(=O)NNC(=O)c2ccccc2Br)o1 | -9.25%
Cc1nc2ccccc2c(=O)n1-c1ccc(F)c(NC(=O)c2cccs2)c1 | 1.23%
Cc1cccc(NC(=O)C2CCCN(C(=O)NCc3ccccc3)C2)c1C (stereo not given) | 8.32%
COc1ccc(OC)c(-c2csc(-c3cccs3)n2)c1 | -21.1%
COc1ccc(C2=Nc3cc(C)ccc3OC2)cc1 | 81.7% (active)

Source: PubChem BioAssay AID2599 (Sanford-Burnham Center for Chemical Genomics, 2010)
